Laboratory results as given in PubChem BioAssay (NCATS).
Results filed as inconclusive are left out. Activity calls are given as the source filed them. The call rests on the fitted dose curve; in most records, active means well fitted curve in the direction sought with a large enough effect; inconclusive means small, poorly fitted or top-dose-only effect, or another doubt; inactive means no such curve, though single readings can be large; an effect the other way counts as inactive or inconclusive.

Columns and labels:
[1] = Tertiary RLuc qRT-PCR qHTS assay for Zika virus inhibitors (AID 1347169); conditions: infected Vero cells, reporter luminescence, 48-72 h; series mostly up to 45.9 µM; further: top concentration of the series differs between compounds; nearly all actives have a fitted effect of over 55% in size
In short: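 Inhibition of ZIKV-RLuc replication in Vero cells, read as Renilla luminescence 1-1.5 hrs after live-cell substrate addition, following 48-72 hrs infection at MOI 1-2 in presence of compound.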

[2] = OV-KATE Cancer Cell Toxicity qHTS against the NCATS CANVASS Library (AID 1347345); conditions: OV-KATE cells viability, CellTiter-Glo luminescence, 72 h; series mostly up to 38.3 µM
In short: (§1)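 1000 cells/well seeded and rested 4 h at 37 °C before pin transfer of compounds in an 11-pnt series. Exposure 72 h at 37 °C/5% CO2; viability by CellTiter-Glo luminescence after 15 min at room temperature.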

[3] = HPAF-II Cancer Cell Toxicity qHTS against the NCATS CANVASS Library (AID 1347346); conditions: HPAF-II viability, CellTiter-Glo ATP luminescence, 72 h; series mostly up to 38.3 µM; further: nearly all actives have a fitted effect of over 55% in size
In short: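 First, HPAF-II cells are plated (1000 cells/well) and held 4 h at 37 degrees C. Next, compounds are pin-transferred as an 11-point series. After 72 h, CellTiter-Glo is added and luminescence measured.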

[4] = UWB1.289 Cancer Cell Toxicity qHTS against the NCATS CANVASS Library (AID 1347347); conditions: UWB1.289 viability, CellTiter-Glo luminescence, 72 h; series mostly up to 38.3 µM; further: nearly all actives have a fitted effect of over 60% in size
In short: as §1

[5] = OV-SAHO Cancer Cell Toxicity qHTS against the NCATS CANVASS Library (AID 1347348); conditions: OV-SAHO viability, CellTiter-Glo luminescence, 72 h; series mostly up to 38.3 µM; further: nearly all actives have a fitted effect of over 55% in size
In short: as §1

[6] = Panc-1005 Cancer Cell Toxicity qHTS against the NCATS CANVASS Library (AID 1347349); conditions: Panc-1005 viability, CellTiter-Glo luminescence, 72 h; series mostly up to 38.3 µM; further: nearly all actives have a fitted effect of over 60% in size
In short: as §1

[7] = SW1088 Cancer Cell Toxicity qHTS against the NCATS CANVASS Library (AID 1347350); conditions: SW1088 viability, CellTiter-Glo luminescence, 72 h; series mostly up to 38.3 µM; further: nearly all actives have a fitted effect of over 75% in size
In short: as §1

[8] = U-118MG Cancer Cell Toxicity qHTS against the NCATS CANVASS Library (AID 1347351); conditions: U-118MG viability, CellTiter-Glo luminescence, 72 h; series mostly up to 38.3 µM
In short: as §1

[9] = COV-362 Cancer Cell Toxicity qHTS against the NCATS CANVASS Library (AID 1347352); conditions: COV-362 viability, CellTiter-Glo luminescence, 72 h; series mostly up to 38.3 µM
In short: (§2)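 First, 1000 cells go into each well and rest for 4 hours. Next, an 11-point dilution range is pinned in. Plates then incubate 72 hours before CellTiter-Glo addition and luminescence reading.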

[10] = A2780 Cisplatin Sensitive Ovarian Cancer Cell Toxicity qHTS against the NCATS CANVASS Library (AID 1347353); conditions: A2780 ovarian cancer viability, ATPLite luminescence, 72 h; at 46.1 µM (top of the series); further: nearly all actives have a fitted effect of over 60% in size
In short: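 Cells are plated at 750 per well and rest for 4 hours. Compounds are added across eleven concentrations, and incubated 72 hours before ATP is quantified by luminescence.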

[11] = UWB1.289-WTBRCA1 Cancer Cell Toxicity qHTS against the NCATS CANVASS Library (AID 1347354); conditions: UWB1.289-WTBRCA1 viability, CellTiter-Glo luminescence, 72 h; at 38.3 µM (top of the series)
In short: as §2

[12] = HEK-293 Cancer Cell Toxicity qHTS against the NCATS CANVASS Library (AID 1347355); conditions: HEK-293 viability, CellTiter-Glo luminescence, 72 h; series mostly up to 46.1 µM; further: nearly all actives have a fitted effect of over 65% in size
In short: as §2

[13] = HPAF-II 24hr Apoptosis Induction qHTS against the NCATS CANVASS Library (AID 1347356); conditions: HPAF-II caspase-3/7 Caspase-Glo luminescence; series mostly up to 46.1 µM
In short: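 Cells seeded at 500 per well, then compounds pin-transferred in an 11-point concentration series. After 24 hours at 37 degrees C, Caspase-Glo 3/7 was added and luminescence measured following 15 min at room temperature.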

[14] = HEK293 18hr Apoptosis Induction qHTS against the NCATS CANVASS Library (AID 1347357); conditions: HEK293 caspase-3/7 Caspase-Glo luminescence; series mostly up to 46.1 µM
In short: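 Natural products applied to HEK293 for 18 hr; Caspase-Glo 3/7 readout.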

[15] = HPAF-II 12hr Apoptosis Induction qHTS against the NCATS CANVASS Library (AID 1347358); conditions: HPAF-II caspase-3/7 Caspase-Glo luminescence; series mostly up to 46.1 µM
In short: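 Cells plated at 500 per well are dosed with compound and incubated 12 hours at 37 degrees C. Caspase-Glo 3/7 reagent is added and, after 15 min at room temperature, luminescence proportional to caspase activity is measured.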

[16] = HEK293 24hr Apoptosis Induction qHTS against the NCATS CANVASS Library (AID 1347359); conditions: HEK293 caspase-3/7 activation, Caspase-Glo luminescence; series mostly up to 46.1 µM
In short: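 Caspase-3/7 activation measured as luminescence from the DEVD-based Caspase-Glo reagent, 15 min at room temperature, following 24-hour compound treatment of HEK293 cells.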

[17] = HPAF-II 18hr Apoptosis Induction qHTS against the NCATS CANVASS Library (AID 1347360); conditions: HPAF-II caspase-3/7 luminescence; series mostly up to 46.1 µM
In short: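 Luminescent DEVD-substrate signal, proportional to caspase activity, is measured in HPAF-II cells after 18-hour treatment across a concentration series; doxorubicin serves as control.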

[18] = HEK293 12hr Apoptosis Induction qHTS against the NCATS CANVASS Library (AID 1347361); conditions: HEK293 caspase-3/7 Caspase-Glo luminescence; series mostly up to 46.1 µM
In short: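 Luminescent caspase-3/7 signal, proportional to enzyme activity, was recorded from HEK293 cultures in DMEM + 10% FBS treated for 12 hours with titrated natural products (11 points). Doxorubicin (0.1nM - 4uM) served as control.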

[19] = tested on: NAD(P)H diaphorase (Clostridium kluyveri); test: Diaphorse counterscreen qHTS: Assay Interference Panel against the NCATS CANVASS Library (AID 1347362); conditions: Diaphorase enzyme, resazurin to resorufin fluorescence; series mostly up to 57.5 µM
In short: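 Counterscreen for coupling-enzyme interference: resorufin fluorescence from resazurin/NADH turnover, read after 5 min at room temperature. Compounds were tested over an 11-point series after 15 min dark preincubation with diaphorase in PBS-Tween.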

[20] = HepG2 cells viability qHTS for Zika virus inhibitors (AID 1347168); conditions: Zika counter-screen; series mostly up to 91.6 µM
In short: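 Luminescent ATP readout (CellTiter Glo) after 30 min at 37 degrees C gives viability; cells in DMEM + 4% FBS were treated 24 to 48 hours with compound, following overnight attachment.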

Measured: outcome

Cc1nnc2n1-c1sc(CCc3ccc(CC(C)C)cc3)cc1C(c1ccccc1Cl)=NC2C (stereo unspecified)
inactive: [1]

CN(C)CCc1c[nH]c2ccccc12
not listed: [1] | [20]
inactive: all other assays above

CC(C)=CCN1CC[C@@]2(C)c3cc(O)ccc3C[C@@H]1[C@@H]2C
inactive: [20]

Oc1ccc([C@H]2CNCc3c2ccc(O)c3O)cc1O
inactive: [20]
